Calls of active or inactive are those of the source. Rule for the calls: active = hit-call score of the fitted dose curve at least 0.9, where 1 is the maximum; inactive = score below 0.9.

The assay can be described thus: ATG_E_Box_CIS: Attagene CIS-FACTORIAL HepG2 Assay for human Enhancer Box (E-box) (AID 2282936). Particulars: HepG2 E-box cis-reporter transcription, actives raise or lower the signal. In outline: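 Endogenous transcription factor activity was sensed in human HepG2 liver cells through transfected cis-promoter reporter units. After 24 h of dosing, total RNA was reverse-transcribed and reporter cDNA resolved by capillary electrophoresis.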
As for `CCOC(=O)CC(C)O` (stereo not drawn), the result was inactive. Regarding `CCCC(=O)OCCc1ccccc1`, the outcome was inactive. For `CC1(C)O[C@@H]2[C@@H](CO[C@@]3(COS(N)(=O)=O)OC(C)(C)O[C@@H]23)O1`, the result was inactive.

`[Cl][Au]([Cl])[Cl]`: the outcome was inactive.

`CCCCCC(C=O)=Cc1ccccc1`: the result was inactive. Still for that read-out and setting: with `C=CC(C)C#N` (stereo not drawn) the entry was “inactive”; with `C[C@H]1O[C@@H](O[C@H]2[C@@H](O)C[C@H](O[C@H]3[C@@H](O)C[C@H](O[C@H]4CC[C@@]5(C)[C@H](CC[C@@H]6[C@@H]5C[C@@H](O)[C@]5(C)[C@@H](C7=CC(=O)OC7)CC[C@]65O)C4)O[C@@H]3C)O[C@@H]2C)C[C@H](O)[C@@H]1O`, “inactive”. Consider `ClC(c1ccccc1)(c1ccccc1)c1ccccc1`, for which the outcome was inactive. On to `O=c1c(O)c(-c2ccc(O)cc2)oc2cc(O)cc(O)c12`, for which the outcome was inactive. Same read-out and setting: then `CN1CCOCC1`, with “inactive”. For `CC/C=C\CC/C=C/CO`, the outcome was inactive. The same measure, in the same setting: then `CS(=O)(=O)c1ccc(C2=C(c3ccccc3)C(=O)OC2)cc1`, with “inactive”; and `CC1C2CC(CC2C2CCCC(O)C2)C1(C)C` (stereo not drawn), with “inactive”.

Take `COC(=O)Nc1ccc(Cl)c(Cl)c1`: the result was inactive.

`CC(O)C1CCCCC1` (stereo not drawn): the outcome was inactive. Take `Oc1c(Cl)cc(Cl)c(Cl)c1Cc1c(O)c(Cl)cc(Cl)c1Cl`: the result was inactive.

In general, AC50 refers to the midpoint of the concentration-response curve, whichever way the signal moves. As for `N#Cc1ccc(CC(=O)c2cccc(C(F)(F)F)c2)cc1`, the AC50 was 170 µM (active).

In the case of `COS(=O)(=O)O`, the outcome was inactive. On to `CCCCCCOC(=O)CCC`, for which the outcome was inactive. Take `COC(C)(C)CCCC(C)CC=O` (stereo not drawn): the result was inactive. As for `CSCCC=O`, the result was inactive.

Consider `Brc1ccc(Br)c(Br)c1`, for which the result was inactive. Consider `Cc1cc(C)nc(NS(=O)(=O)c2ccc(N)cc2)n1`, for which the result was inactive.
